Test results: the supplement of paper PMC7156485
± gives the standard deviation of the averaged measurements.

Each compound was assayed on TDF (assay: cell number relative to DMSO (% of DMSO); higher = more cells (less growth inhibition / toxicity)). Details: concentration: 10 µM; 24 h.
Procedure, shortened: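 In 384-well plates holding 800 HCC1569 or TDF cells per well in RPMI with 10% FBS, compounds were tested at 10 µM for 24 h at 37 °C in triplicate. Fixation used 3.7% formaldehyde. Staining used a rabbit anti-H1.0 antibody with an AlexaFluor 647 secondary, plus DAPI. Each value, H1.0 nuclear intensity or cell number, is a median of replicates shown as percent of the plate control, and HCC1569 values were smoothed for positional effects.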
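Further: TDF denotes transformed human dermal fibroblasts of mesenchymal origin.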

| Compound | cell number |
| --- | --- |
| CN(C)C(=O)Oc1cc(OC(=O)N(C)C)cc(C(O)CNC(C)(C)C)c1.Cl (centres undefined) | 104 |
| CS(=O)(=O)O.O.Oc1ccc2c3c1OC1c4oc5ccccc5c4CC4(O)C(C2)N(CC2CC2)CCC314 (centres undefined) [Naltriben methanesulfonate hydrate] | 101 |
| CCCCCC1OC1CC=CCCCCCCCC(=O)O (centres undefined) [Leukotoxin B (12,13-EODE)] | 106 |
| CN1C2CCC1CC(OC(=O)c1cc(Cl)cc(Cl)c1)C2 (centres undefined) [3-Tropanyl-3,5-dichlorobenzoate] | 106 |
| COc1cc2c(cc1OC)C(C)NCC2 (centres undefined) [Salsolodine] | 97.2 |
| Br.COC(=O)C1=CCCN(C)C1 [Arecoline hydrobromide] | 102 |
| Cc1cc(O)c2c(=O)c3c(O)cc(O)c4c5c(O)cc(O)c6c(=O)c7c(O)cc(C)c8c1c2c(c34)c(c78)c65 [Hypericin] | 100 ± 2.6 |
| CCCN1CCOC2c3cc(O)ccc3OCC21.Cl (racemic) | 91 |
| NC(Cn1cc(I)c(=O)[nH]c1=O)C(=O)O (centres undefined) [S-5-Iodowillardiine] | 107 |
| COc1ccc2c(c[n+](C)c3c4cc5c(cc4ccc23)OCO5)c1OC.[Cl-] [Chelerythrine] | 17.4 |
| CCC1(C2OC(C3OC(O)(CO)C(C)CC3C)CC2C)CCC(C2(C)CCC3(CC(O)C(C)C(C(C)C(OC)C(C)C(=O)[O-])O3)O2)O1.[Na+] (centres undefined) [Monensin] | 74.5 |
| CC(C)(C)c1o[nH]c(=O)c1CC(N)C(=O)O (centres undefined) | 104 |
| CCN1CC2(C)CCC(O)C34C5CC6C(OC)CC(O)(C(CC23)C14)C5C6O (centres undefined) [Karakoline] | 99.5 ± 1.5 |
| CCCCCC=CCC=CCCCCCCCC(=O)NCCO [Anandamide (18:2,n-6)] | 108 |
| C[C@]12CC[C@@H](O)C[C@@H]1CC[C@@H]1[C@@H]2CC[C@]2(C)[C@@H](O)CC[C@@H]12 [5alpha-Androstane-3alpha,17beta-diol] | 104 |
| NC(C(=O)O)c1cc(=O)[nH]o1 (racemic) | 103 |
| c1cc2c(cc1C1OCC3C(c4ccc5c(c4)OCO5)OCC13)OCO2 (single isomer, unassigned; (-)) [(-)-Asarinin] | 99.2 |
| CS(=O)(=O)O.S=C=Nc1cccc(C2(N3CCCCC3)CCCCC2)c1 [Metaphit methanesulfonate] | 107 |
| CC12CCC3C(CC=C4CC(O)CCC43C)C1CCC2=O (centres undefined) [Dehydroepiandrosterone] | 107 |
| O.O=P1(N(CCCl)CCCl)NCCCO1 (centres undefined) [Cyclophosphamide monohydrate] | 61.2 |

| Compound | cell number |
| --- | --- |
| Cl.O=C1CC2OCC=C3CN4CCC56c7ccccc7N1C5C2C3CC46 (centres undefined) | 102 ± 1.1 |
| CC(C)CC(NP(=O)([O-])OC1OC(C)C(O)C(O)C1O)C(=O)NC(Cc1c[nH]c2ccccc12)C(=O)[O-].[Na+].[Na+] (centres undefined) [Phosphoramidon disodium] | 110 |
| CCn1cc(C(=O)[O-])c(=O)c2ccc(C)nc21.[Na+] [Nalidixic acid sodium] | 107 |
| CC(C)C1(NC(=O)C2C=C3c4cccc5[nH]cc(c45)CC3N(C)C2)OC2(O)C3CCCN3C(=O)C(Cc3ccccc3)N2C1=O (centres undefined) [Ergocristine] | 109 |
| CCCCCC=CCC(C=CC=CCC=CCCCC(=O)O)OO (centres undefined) | 101 |
| COC(=O)N1CCN(C(=O)Cc2ccc(Cl)c(Cl)c2)C(CN2CCCC2)C1.O=C(O)C=CC(=O)O (centres undefined) | 102 |
| BrC1C(Br)C(Br)C(Br)C(Br)C1Br (centres undefined) | 106 |
| COc1ccc(C(=O)OC2CCC3(C)C4CCC5C6(O)CC(O)C7(O)C(CN8CC(C)CCC8C7(C)O)C6(O)CC53OC24O)cc1OC (centres undefined) [Veratridine] | 97.2 |
| CC1C(=O)OC2CCN3CC=C(COC(=O)C(C)(O)C1(C)O)C23 (centres undefined) [Monocrotaline] | 109 |
| CCCCCC=CCC=CCC=CCC=CCCCC(=O)NC(C)CO [(R)-Methandamide] | 98.1 |
| CCCC(C)(COC(N)=O)COC(=O)NC(C)C (centres undefined) [Carisoprodol] | 90.8 |
| C#C[C@]1(O)CC[C@H]2[C@@H]3CC[C@H]4Cc5nc6nc7ccccc7n6cc5C[C@]4(C)[C@H]3CC[C@@]21C | 88.1 |
| Cl.O=C1CCC2(O)C3Cc4ccc(O)c5c4C2(CCN3CC2CC2)C1O5 (centres undefined) [Naltrexone.HCl] | 100 |
| CCCCCCCCCCCCCC(=O)OC1C(C)C2(O)C(C=C(CO)CC3(O)C(=O)C(C)=CC32)C2C(C)(C)C12OC(C)=O (centres undefined) [Phorbol 12-myristate 13-acetate] | 74.6 ± 8.8 |
| CN(C)C(=O)C(CCN1CCC(O)(c2ccc(Cl)cc2)CC1)(c1ccccc1)c1ccccc1.Cl [Loperamide hydrochloride] | 88.6 |
| CC1(CO)C(O)CCC2(C)C1CCC1CC3CC12CCC3(O)CO (centres undefined) [Aphidicolin] | 55.2 |
| CCCCCC=CCC=CCC=CCC=CCCCCCC(=O)NCCO [Anandamide (22:4,n-6)] | 104 |
| COc1cc(CC(C)N)c(OC)cc1I.Cl (racemic) | 109 |
| CCC=CCC(C=CC=CCC=CCC=CCCCC(=O)O)OO (centres undefined) | 92.8 |
